# HCMV antiviral – inhibitors of human cytomegalovirus; HFF cells, HCMV-luciferase reporter, 72 h; stronger effect = lower value; activity change, negative = inhibition, % at 57.5 µM; hit rate 4.5% among 410,000; in the data active means activity change below about -60%; inconclusive means no clear call, values can overlap the other calls; inactive means above about -39%
#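 Inhibition of viral replication was scored as loss of reporter luminescence in HFFs infected with HCMV-luciferase (MOI 1 PFU/cell) for 72 h; compounds tested at 2 doses, normalized to buffer and Salinomycin controls.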
# Sm TGR block – blocks Schistosoma mansoni thioredoxin glutathione reductase; AID 485364; hit rate 3% among 360,000; Q962Y6; purified TGR, DTNB reduction, TNB absorbance 405 nm; Potency, µM (highest dose often 114 µM), usual class: inhibitors; further: nearly all actives have a fitted effect of over 60% in size
#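 TGR 20 nM + NADPH 100 uM (dispensed conc.), cpd preinc 15 min RT; start with NADPH (500 uM addition) then DTNB (15 mM addition). Kinetic TNB absorbance, 405 nm filter. Four-parameter Hill fit across titration.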
# Giardia FBPA inh – inhibitors of Giardia lamblia fructose-1,6-bisphosphate aldolase; A8B2U2; purified Giardia FBPA; Potency, µM (series often up to 59.6 µM), hits mostly inhibitors; hit rate 0.71% among 290,000; AID 2451; further: nearly all actives have a fitted effect of over 55% in size
# Target sequence (A8B2U2 whole entry, looked up): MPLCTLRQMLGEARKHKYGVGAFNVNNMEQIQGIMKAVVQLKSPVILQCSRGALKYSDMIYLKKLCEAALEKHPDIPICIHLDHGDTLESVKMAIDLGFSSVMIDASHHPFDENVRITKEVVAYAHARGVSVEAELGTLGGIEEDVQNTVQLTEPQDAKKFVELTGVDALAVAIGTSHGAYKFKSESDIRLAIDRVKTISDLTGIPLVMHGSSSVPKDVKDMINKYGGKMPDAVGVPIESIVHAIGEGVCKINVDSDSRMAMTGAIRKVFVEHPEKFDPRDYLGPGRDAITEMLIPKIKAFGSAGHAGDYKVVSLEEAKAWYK
#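 Giardia FBPA (40 nM reagent) was preincubated 10 min at RT with compound (up to 57.5 uM final), then substrate plus GAPDH/TPI/NAD/arsenate coupling system with diaphorase/resazurin was added; resorufin fluorescence (525/598 nm) was read after 20 min.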
# Pf growth 48h – inhibits P. falciparum growth in the first generation, 48 h. P. falciparum luciferase growth in erythrocytes, 48 h. Potency, µM (highest dose often 28.7 µM), actives largely listed as inhibitors. hit rate 5.9% among 310,000
#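 First compound was added to culture medium, then infected red cells at 0.1% parasitemia and 2% hematocrit (final). After incubation at 37 C under 5% CO2, luciferase detection reagent was dispensed and light output recorded.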
# Pf growth 96h – inhibits malaria parasite growth, 96 h; hit rate 6.9% among 320,000; Potency, µM (highest dose often 28.7 µM), hits mostly inhibitors; P. falciparum luciferase reporter growth, 96 h; AID 504834
#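 Infected RBCs, 2% Hct / 0.05% parasitemia final; luciferase-reporter P. falciparum; cpd 96 h, 37 C, 5% CO2; luciferase detection reagent; luminescence.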
# A number is an active result; n = inactive; u = inconclusive; x = no result shown; + = active, no number; [ ] = remark or other dose. Compounds with a hit are over-represented: about 14% of the library has one in this group of screens. Unless noted, the call rests on the fitted dose curve; in most records, active means well fitted curve in the direction sought with a large enough effect; inconclusive means small, poorly fitted or top-dose-only effect, or another doubt; inactive means no such curve, though single readings can be large; an effect the other way counts as inactive or inconclusive.
SMILES,HCMV antiviral,Sm TGR block,Giardia FBPA inh,Pf growth 48h,Pf growth 96h
COc1ccccc1NC(=O)c1oc2ccccc2c1NC(=O)c1cccc(OC)c1OC,n,n,x,x,x
Cc1ccc(NC(=O)CCCCCNS(=O)(=O)c2ccc(C)cc2)cc1,n,n,n,u,12µM
CCN1CCN(c2nc(SC)nc3sc4c(c23)CC(C)(C)OC4)CC1,n,n,n,1.65µM,n
OC[C@H]1NC[C@H](O)[C@@H](O)[C@@H]1O,x,x,n,x,x
Cc1ccc(C)c2sc(N3CCN(C(=O)c4ccco4)CC3)nc12,n,56µM,x,x,x
COc1ccc(C2NC(=S)N(Cc3ccc(Cl)cc3)C(C)=C2C(C)=O)cc1 (centres undefined),n,x,x,x,x
C[C@@H]1CN([C@H](C)CO)C(=O)CCCn2nncc2CO[C@H]1CN(C)S(=O)(=O)c1ccccc1F,n,x,x,x,x
Cc1ccc(NS(=O)(=O)c2c(C)[nH]c(=O)[nH]c2=O)cc1F,x,n,n,n,u
CCOC(=O)CN(c1sc(C)c(C)c1C(=O)OCC)S(=O)(=O)c1ccc(C)cc1,-65,x,x,x,x
O=C(N/N=C/c1ccc([N+](=O)[O-])s1)c1ccccc1,u,n,n,u,n
CCc1nnc(NC(=O)c2ccc(S(=O)(=O)N(C)Cc3ccccc3)cc2)o1,n,n,u,n,n
COc1cccc(CN(C)C(=O)Nc2cccc(C(F)(F)F)c2)c1OC,n,n,n,n,n
Cn1c(SCC(=O)NCC2CCCO2)nc2scc(-c3ccccc3)c2c1=O (centres undefined),n,n,x,n,n
CC(=O)N1CCN(S(=O)(=O)c2cccc(C(=O)NCCC3=CCCCC3)c2)CC1,n,n,x,n,8.28µM
Cc1noc(C)c1CN1CCN2C(C(=O)Nc3ccccc3)=COC2=NC1=O,n,x,x,x,x
Cc1ccc2[nH]c(=O)c3cc(C(=O)N(C)c4ccc(C)c(C)c4)sc3c2c1,-61,n,n,u,8.3µM
Cc1cc(C)nc(Nc2ccc(C(=O)O)cc2)n1,n,n,n,x,n
Cc1[nH]n(C(N)=S)c(=O)c1N=Nc1cc(C(F)(F)F)ccc1Cl,n,n,n,n,u
CCCC(=O)NC(c1ccc(C)cc1)c1ccc2cccnc2c1O (centres undefined),x,n,u,3.7µM,n
CCc1ccc(NC(=O)CSc2nnc(Cc3cccn3C)n2-c2ccc(F)cc2)cc1,n,u,n,10µM,2.3µM
N#Cc1c(N)sc(=S)c2c1CCCCC2,u,7.9µM,10µM,n,u
COC(=O)C1=CN(Cc2cccs2)C=C(C(=O)OC)C1c1ccc(OC)cc1OC,n,n,n,u,n
COc1ccc(-c2nc(/C=C3\C(C)=Nc4ccccc43)c(O)o2)cc1,n,45µM,n,n,n
CCOC(=O)c1c(-c2ccccc2Cl)csc1NC(=O)CSc1nc(C)cc(=O)[nH]1,u,n,n,n,12µM
Cc1cccc(NC(=O)c2cc(NC(=O)c3ccco3)ccc2N2CCCCC2)c1,u,n,n,4.65µM,u
SMILES,HCMV antiviral,Sm TGR block,Giardia FBPA inh,Pf growth 48h,Pf growth 96h
Cc1cnc(CNc2ccnc(-c3ccccc3CN(C)C)n2)cn1,x,x,n,x,x
Cc1cccc(NC(=O)CN(C)S(=O)(=O)c2ccc3c(c2)CCC(=O)N3)c1C,n,n,x,x,x
CCc1ccc2[nH]c(=O)c(CN(CCCN3CCOCC3)C(=O)Nc3cccc(Cl)c3)cc2c1,n,n,n,5.22µM,x
COc1cccc2c1OC(=O)CC2c1ccc(C)cc1 (centres undefined),x,x,n,x,x
COc1ccc(NC(=O)CN2CCN(CC(=O)Nc3ccc(OC)cc3)CC2)cc1,n,n,n,n,n
CC(C)Cc1nnc(NC(=O)CCS(=O)(=O)c2ccc(Cl)cc2)s1,n,u,n,n,n
Nc1nonc1-n1nnc(C(=O)N/N=C/c2ccccc2)c1CN1CCc2ccccc21,n,n,n,u,u
COc1ccc(NC(=O)c2c(NCc3cccc(OC)c3)sc3c2CCCC3)cc1,u,n,x,x,x
CC(=O)Nc1ccc(S(=O)(=O)NCc2ccc(C)n2C)cc1,n,14µM,n,n,n
CCc1ccc(CCC(=O)Nc2ccc(C(=O)O)cc2)o1,+,u,x,n,u
COc1ccc(NC(=O)CN2CCN(C(=O)c3ccco3)CC2)c(OC)c1,n,n,n,10µM,n
Cc1cc(O)c(C(C)C)cc1N=Cc1ccc(N(C)C)cc1,n,x,x,x,x
CCOC(=O)c1ccc(NC(=S)NNC(C)(C)C)cc1,-74,u,n,n,n
COC(=O)NC(c1cccc(F)c1)C(C(C)=O)C(=O)OC (centres undefined),x,x,n[12.9 µM],x,x
Cc1ccc(C)c(N(CC(=O)NC2CCCC2)C(=O)c2oc(C(C)(C)C)cc2C)c1,-67,n,n,u,u
CCOC(=O)N1CCN(Cc2ccc(O)c3ncccc23)CC1,n,0.28µM,n,u,n
Cc1ccc(C(=O)CC2SC(N)=NC2=O)cc1 (centres undefined),n,n,n,n,n
O=C(Nc1cccc([N+](=O)[O-])c1)c1ccc2ccccc2c1O,-80,n,n,n,n
O=C(Nc1ccc(C(=O)N2CCN(c3ccccc3F)CC2)cc1)C1=CSCCO1,-61,n,x,n,n
O=C(COc1coc(CN2CCCc3ccccc32)cc1=O)Nc1ccccc1,n,n,x,u,u
Nc1ncc2c(n1)-c1ccccc1CC2,u,n,n,3.7µM,n
O=C(COc1cc2oc(=O)c3c(c2cc1Cl)CCCC3)N1C[C@H]2C[C@@H](C1)c1cccc(=O)n1C2,n,n,n,n,u
O=C(NC(=S)Nc1ccc(N2CCOCC2)cc1)c1cncc(Br)c1,n,13µM,u,n,n
O=C(NCc1ccco1)c1ccc2c(c1)N(Cc1ccccc1F)C(=O)c1ccccc1S2(=O)=O,-66,n,x,x,x
CN(C)S(=O)(=O)c1cc(NC(=O)Cn2ccsc2=N)ccc1Cl,n,n,n,n,n
SMILES,HCMV antiviral,Sm TGR block,Giardia FBPA inh,Pf growth 48h,Pf growth 96h
CCOC(=O)c1ccc(Cn2cnc3ccccc3c2=O)cc1,n,n,n,n,13µM
COc1ccc(-c2cc(C(F)F)n3ncc(C(=O)N4CCN5CCCC5C4)c3n2)cc1 (centres undefined),n,u,n,u,9.3µM
Cc1ccc(/C=C/C(=O)N2CCN(S(=O)(=O)c3ccc(C)c(C)c3)CC2)o1,n,12.6µM,n,u,5.86µM
CCCCn1c(N)c(N(CC(C)C)C(=O)c2cc(-c3ccc(F)cc3)nc3ccccc23)c(=O)[nH]c1=O,n,n,x,12µM,u
CCc1ccc(C(=O)Nc2ccc(OC)c(S(=O)(=O)N3CCCCC3)c2)cc1,-97,n,x,u,u
Cc1cc(N2CCCC2)nc(N2C3CCC2CC(O)(c2ccc(F)cc2)C3)n1 (centres undefined),x,n,n,u,n

# Screening data as filed in PubChem.
